Assay outcomes: PubChem BioAssay, several laboratories
Rows were chosen to be rich in hits. Some 0.61% of all compounds tested hit in one or more screens of this group.
ugtP null kill: growth inhibition of ugtP-null S. aureus, primary screen, RN4220 ugtP deletion, OD600; 16 h; growth inhibition, % (no concentration beside the values); hit rate 0.54% among 330,000; AID 1259309, 2017; in the data active = growth inhibition above about 68%
Mtb hypoxia inh: PubChem AID 1159583; M. tuberculosis hypoxia-regulated fluorescent reporter, fluorescence; fluorescence inhibition, % (concentration not given with the values); hit rate 0.1% among 300,000; in the data active = fluorescence inhibition mostly above about 23%, no sharp cut-off; inactive = mostly below about 17%
Sa RN4220 lethal: growth inhibition of S. aureus RN4220, primary screen, OD600 | hit rate 0.33% among 330,000 | 16 h | inhibition, % (test concentration not listed); in the data active = inhibition above about 85%
Mtb betalactam: beta-lactam sensitization of Mtb H37Rv, H37Rv | M. tuberculosis H37Rv growth with meropenem, percent inhibition | inhibition, % at 25 µM | hit rate 0.27% among 330,000 | AID 434955, 2010; call rule not given here;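 note: growth measured after seven days incubation then overnight dye step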
Each line names hits and unclear results; the compound was inactive in the other large screens.

COCCNC(=S)NN=C(C)c1cccc([N+](=O)[O-])c1	none (no result: Mtb betalactam)
O=C(NC(Cc1ccc(O)cc1)C(=O)O)c1ccc(C(F)(F)F)cc1 (configuration not stated)	none (no result: Mtb betalactam)
CCCCCCCCCCCCCCCC(O)C(N)CO (configuration not stated)	ugtP null kill 100.2, Sa RN4220 lethal 99.9
Cn1c(O)c(C=NNC(=O)c2cc3ccccc3cc2O)c2ccccc21	ugtP null kill 92.8 (no result: Mtb betalactam)
CCN(CC)c1ccc(C=NN2CCN(Cc3ccc(C)cc3)CC2)c(O)c1	none (no result: Mtb betalactam)
Cc1c2ccncc2cc2c1[nH]c1ccccc12	none (no result: Mtb betalactam)
CC12CCC(O)CC1=CCC1C2CCC2(C)C(c3ccn[nH]3)CCC12 (configuration not stated)	ugtP null kill 97.6 (no result: Mtb betalactam)
COc1ccc(Nc2nc(-c3ccccc3)nc3ccccc23)cc1	ugtP null kill 94.8
CC(=NNC(=O)c1nc2ccccn2c1C)c1cccc([N+](=O)[O-])c1	none (no result: Mtb betalactam)
N/C(=N\N=Cc1ccc(Br)cc1)NN=Cc1ccc(Br)cc1	ugtP null kill 100.4, Sa RN4220 lethal 100.6 (no result: Mtb betalactam)
O=C(COC(=O)c1cc2ccccc2cc1O)c1ccccc1	none
CC1CCC(C(C)C)C(OC(=O)COC(=O)c2cccn2C)C1 (configuration not stated)	none (no result: Mtb hypoxia inh)
N#CC(c1ccc(Cl)cc1)c1ccc2c(C(F)(F)F)cc(C(F)(F)F)nc2n1 (configuration not stated)	ugtP null kill 100.9, Sa RN4220 lethal 100.5 (not shown: Mtb hypoxia inh)
CCCCCCc1cc2cc(-c3nnc(-c4ccccc4O)o3)c(=O)oc2cc1O	ugtP null kill 97.4, Mtb betalactam inconclusive
Fc1ccc(CON=CC2=C(Cl)c3ccccc3CC2)cc1	ugtP null kill 99.0 (no result: Mtb hypoxia inh, Mtb betalactam)
CC1CCC(C(C)C)C(OC(=O)Cn2c(-c3ccc(Cl)cc3)[n+](C)c3ccccc32)C1 (configuration not stated)	ugtP null kill 99.9, Sa RN4220 lethal 100.3 (not shown: Mtb hypoxia inh)
O=C(Nc1ccccc1)Nc1ccno1	Mtb hypoxia inh 94.5
Cn1c(CC(=O)Nc2ccc(Cl)c(Cl)c2)n[nH]c1=S	none
N#C/C(=C\c1ccc([N+](=O)[O-])o1)c1nc2ccccc2[nH]1	ugtP null kill 100.1, Sa RN4220 lethal 99.9 (not shown: Mtb hypoxia inh)
CCCCN1C(=O)C(=O)NCC1C(C)CC (configuration not stated)	none (no result: Mtb betalactam)
CC1=C(C(=O)OCc2ccccc2)N2C(=O)[C@@H](NC(=O)COc3ccccc3)[C@H]2SC1	none
O=C(Cc1cccs1)NN=Cc1ccc([N+](=O)[O-])s1	none (no result: Mtb betalactam)
CSC(=S)N/N=C/c1ccc(Br)cc1	none (no result: ugtP null kill, Mtb hypoxia inh, Sa RN4220 lethal)
COC(=O)C1=C(C(=O)OC)C2N(C)c3ccccc3[C@@]23CC(C(=O)OC)N(C(=O)c2cc(C)oc2C)C3=N1 (some centres not stated)	none (no result: Mtb betalactam)
Cc1csc(NC(=O)CSc2nnc(NC(=O)COc3ccccc3)s2)n1	none
O=C(C[n+]1cc(-c2ccc(Cl)cc2)n2c1CCCCC2)c1ccccc1	none
CCC(C(=O)NC1C(=O)N2C(C(=O)O)=C(CSc3nnc(C)s3)CSC12)c1ccccc1 (configuration not stated)	ugtP null kill 100.2, Sa RN4220 lethal 100.1 (not shown: Mtb hypoxia inh, Mtb betalactam)
C=CC1=C(C(=O)O)N2C(=O)C(NC(=O)Cc3ccccc3)C2SC1 (configuration not stated)	ugtP null kill 100.7, Sa RN4220 lethal 100.5 (not shown: Mtb hypoxia inh)
Cc1c2ccncc2c(C)c2c1[nH]c1ccccc12	ugtP null kill 99.8, Mtb hypoxia inh 60.0, Sa RN4220 lethal 98.2
CC(=O)CC(O)CC(=O)C1OC(=O)CCC=CCc2ccccc21 (configuration not stated)	none (no result: Mtb betalactam)
COc1ccc(C(C)=NN=C(C)c2ccc(OC)cc2OC)c(OC)c1	none (no result: Mtb betalactam)
O=C(OCc1ccccc1F)c1cc2ccccc2cc1O	ugtP null kill 87.4
CC1=C(C(=O)O)N2C(=O)C(NC(=O)CCCC(=O)O)C2SC1 (configuration not stated)	none
CC(C)Cn1[nH]c2c3c(ccc2c1=O)C(=O)c1ccccc1C3=O	ugtP null kill 85.5, Sa RN4220 lethal 89.0
CC1CCC(C(C)C)C(OC(=O)COC(=O)c2ccccc2N)C1 (configuration not stated)	ugtP null kill 94.2
O=C1C=C(c2cccs2)C[C@H](c2ccccc2)[C@H]1n1nnc([N+](=O)[O-])n1	ugtP null kill 97.8
Cc1nnc(SCC(=O)NNC(=O)COc2ccc(Cl)cc2)s1	none
O=C(C=Cc1ccco1)NC(=S)Nc1cc(C(F)(F)F)ccc1N1CCOCC1	ugtP null kill 95.9 (no result: Mtb betalactam)
COc1ccccc1NS(=O)(=O)c1cccc(C(=O)NN=C2CC(=O)CC(C)(C)C2)c1	none (no result: Mtb betalactam)
Cc1ccc(O)c(C(=O)CC(=O)c2ccccc2Cl)c1	ugtP null kill 99.5, Sa RN4220 lethal 100.0
CC(C)c1ccc(C2NCc3ccccc3-n3cccc32)cc1 (configuration not stated)	none
Cc1nnc(SCC2=C(C(=O)O)N3C(=O)C(NC(=O)COc4ccc(F)cc4)C3SC2)s1 (configuration not stated)	ugtP null kill 96.9, Sa RN4220 lethal 100.2 (not shown: Mtb hypoxia inh, Mtb betalactam)
O=C(Nc1cc([N+](=O)[O-])ccc1Cl)C(Sc1ccccc1)c1ccccc1 (configuration not stated)	none
CCOc1c(OC(C)=O)ccc(/C=C/c2ccc3cccc(OC(C)=O)c3n2)c1[N+](=O)[O-]	none
CCCCCCCCCCOC(=O)Cn1c(COc2ccccc2C)[n+](C)c2ccccc21	none (no result: ugtP null kill, Mtb hypoxia inh, Sa RN4220 lethal)
COc1cc(CCc2ccccc2)c(C(=O)O)c(O)c1C/C=C(/C)CCC=C(C)C	ugtP null kill 100.0, Sa RN4220 lethal 88.1 (no result: Mtb betalactam)
CCCCCC[N+](C)(C)CC/C=C1/c2ccccc2Sc2ccc(Cl)cc21	ugtP null kill 98.6, Sa RN4220 lethal 100.2 (not shown: Mtb hypoxia inh)
Cc1c(C=NNc2nc3ccccc3[nH]2)c2ccccc2n1C	ugtP null kill 98.6, Sa RN4220 lethal 98.7 (no result: Mtb betalactam)
CCC(C(=O)NC1CCN(C)CC1)c1ccccc1 (configuration not stated)	none
CSc1nncc(C(C)=NNc2ccccc2C)n1	none (no result: Mtb betalactam)
O=C(/C=C/c1ccco1)NC(=S)Nc1ccccc1N1CCOCC1	ugtP null kill 97.9
COc1ccc(CNC(=O)c2c(C)oc3c2C(=O)c2ccccc2C3=O)cc1	none
C#CCOCCOCCOCCNc1nc(N2CCN(C(=O)C(CC(N)=O)n3cc(C(N)CC(N)=O)nn3)CC2)nc(N2CCN(C(=O)C(CC(N)=O)n3cc(C(N)CC(N)=O)nn3)CC2)n1 (configuration not stated)	none (no result: Mtb betalactam)
CC(Cl)=CCSc1nn2c(=O)c3ccccc3nc2s1	none (no result: Mtb betalactam)
Cc1ccc(O)c(C(=O)CC(=O)c2ccc(C(C)(C)C)cc2)c1	ugtP null kill 99.8, Sa RN4220 lethal 99.2
Cc1[nH]n(-c2ccc(Br)cc2)c(=O)c1C=NNC(=O)c1ccccc1	ugtP null kill 96.6, Sa RN4220 lethal 94.0 (no result: Mtb betalactam)
N#Cc1ccc(C23CC4(C2)C(CN(CC2CCCCC2)C4c2ccccc2)C3c2ccccc2)cc1 (configuration not stated)	none (no result: Mtb betalactam)
CC(=O)C1C(=O)C=C(c2cccs2)CC1c1ccccc1 (configuration not stated)	none
CCCOc1nc(SCCC)nc2c1cnn2-c1ccccc1	ugtP null kill 93.0
Cc1nnc(SCC2=C(C(=O)O)N3C(=O)C(NC(=O)COc4ccccc4)C3SC2)s1 (configuration not stated)	ugtP null kill 100.6, Sa RN4220 lethal 100.4 (not shown: Mtb hypoxia inh, Mtb betalactam)
